Test results from the supplement of paper PMC10849652.
Of roughly 7,900 targets only a part is listed; those with a hit were picked by preference. About 0.6% of all pairs of compound and target were hits. Values without a mark were called inactive.

Compound: CCN(CCCOc1ccc2c(Nc3cc(CC(=O)Nc4cccc(F)c4)[nH]n3)ncnc2c1)CCOP(=O)(O)O [barasertib]
Assay: log2 fold change, soluble protein after heating vs DMSO (PISA); higher = thermal stabilisation; K562 cells, 10 uM, 30 min; active = over 0.2 and 3.5 SD of the protein, either way, in both replicates (recomputed)
How it was run: (§1)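 K562 cells at 2×10^6 cells/mL were exposed to 10 μM compound for 30 min, then aliquots were heated for 3 min across 48°C-58°C, pooled, and extracted in PBS containing 0.5% NP-40 at 4°C. The supernatant after 21,000xg for 90 min was taken as soluble protein and measured by TMTpro 16plex LC-MS/MS with channel sums equalised. Thermal stability is reported relative to control samples, with values from duplicates. Fold changes are given on a log2 scale.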

UniProt Q14157, sequence (Q14157 whole entry, looked up): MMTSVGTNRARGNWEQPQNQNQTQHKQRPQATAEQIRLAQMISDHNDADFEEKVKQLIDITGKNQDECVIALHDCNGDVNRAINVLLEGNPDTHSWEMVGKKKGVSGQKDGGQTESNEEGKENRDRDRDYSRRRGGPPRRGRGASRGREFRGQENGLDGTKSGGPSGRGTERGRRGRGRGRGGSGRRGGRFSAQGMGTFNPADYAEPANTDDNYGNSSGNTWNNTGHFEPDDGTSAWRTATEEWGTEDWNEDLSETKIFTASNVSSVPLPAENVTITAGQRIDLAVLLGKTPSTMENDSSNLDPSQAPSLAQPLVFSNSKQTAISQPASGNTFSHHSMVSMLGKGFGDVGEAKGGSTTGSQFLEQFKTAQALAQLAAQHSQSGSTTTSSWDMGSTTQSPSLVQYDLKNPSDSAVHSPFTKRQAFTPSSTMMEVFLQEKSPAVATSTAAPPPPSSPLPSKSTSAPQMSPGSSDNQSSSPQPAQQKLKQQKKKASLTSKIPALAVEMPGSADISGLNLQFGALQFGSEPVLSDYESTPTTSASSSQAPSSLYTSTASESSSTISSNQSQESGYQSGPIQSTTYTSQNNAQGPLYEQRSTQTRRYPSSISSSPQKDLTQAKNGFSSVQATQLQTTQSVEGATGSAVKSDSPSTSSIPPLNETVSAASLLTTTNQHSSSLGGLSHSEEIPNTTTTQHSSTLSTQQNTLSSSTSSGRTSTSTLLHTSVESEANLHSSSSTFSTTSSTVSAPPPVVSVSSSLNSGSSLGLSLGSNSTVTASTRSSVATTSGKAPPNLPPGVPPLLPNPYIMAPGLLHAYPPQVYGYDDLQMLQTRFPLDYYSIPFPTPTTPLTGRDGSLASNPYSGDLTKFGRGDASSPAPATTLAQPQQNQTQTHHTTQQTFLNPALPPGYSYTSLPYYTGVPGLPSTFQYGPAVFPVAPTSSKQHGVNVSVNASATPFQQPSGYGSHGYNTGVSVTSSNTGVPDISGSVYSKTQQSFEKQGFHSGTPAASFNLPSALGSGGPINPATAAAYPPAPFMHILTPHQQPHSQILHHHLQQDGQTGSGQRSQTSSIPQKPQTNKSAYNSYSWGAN
UniProt Q8IWV8, sequence (Q8IWV8 whole entry, looked up): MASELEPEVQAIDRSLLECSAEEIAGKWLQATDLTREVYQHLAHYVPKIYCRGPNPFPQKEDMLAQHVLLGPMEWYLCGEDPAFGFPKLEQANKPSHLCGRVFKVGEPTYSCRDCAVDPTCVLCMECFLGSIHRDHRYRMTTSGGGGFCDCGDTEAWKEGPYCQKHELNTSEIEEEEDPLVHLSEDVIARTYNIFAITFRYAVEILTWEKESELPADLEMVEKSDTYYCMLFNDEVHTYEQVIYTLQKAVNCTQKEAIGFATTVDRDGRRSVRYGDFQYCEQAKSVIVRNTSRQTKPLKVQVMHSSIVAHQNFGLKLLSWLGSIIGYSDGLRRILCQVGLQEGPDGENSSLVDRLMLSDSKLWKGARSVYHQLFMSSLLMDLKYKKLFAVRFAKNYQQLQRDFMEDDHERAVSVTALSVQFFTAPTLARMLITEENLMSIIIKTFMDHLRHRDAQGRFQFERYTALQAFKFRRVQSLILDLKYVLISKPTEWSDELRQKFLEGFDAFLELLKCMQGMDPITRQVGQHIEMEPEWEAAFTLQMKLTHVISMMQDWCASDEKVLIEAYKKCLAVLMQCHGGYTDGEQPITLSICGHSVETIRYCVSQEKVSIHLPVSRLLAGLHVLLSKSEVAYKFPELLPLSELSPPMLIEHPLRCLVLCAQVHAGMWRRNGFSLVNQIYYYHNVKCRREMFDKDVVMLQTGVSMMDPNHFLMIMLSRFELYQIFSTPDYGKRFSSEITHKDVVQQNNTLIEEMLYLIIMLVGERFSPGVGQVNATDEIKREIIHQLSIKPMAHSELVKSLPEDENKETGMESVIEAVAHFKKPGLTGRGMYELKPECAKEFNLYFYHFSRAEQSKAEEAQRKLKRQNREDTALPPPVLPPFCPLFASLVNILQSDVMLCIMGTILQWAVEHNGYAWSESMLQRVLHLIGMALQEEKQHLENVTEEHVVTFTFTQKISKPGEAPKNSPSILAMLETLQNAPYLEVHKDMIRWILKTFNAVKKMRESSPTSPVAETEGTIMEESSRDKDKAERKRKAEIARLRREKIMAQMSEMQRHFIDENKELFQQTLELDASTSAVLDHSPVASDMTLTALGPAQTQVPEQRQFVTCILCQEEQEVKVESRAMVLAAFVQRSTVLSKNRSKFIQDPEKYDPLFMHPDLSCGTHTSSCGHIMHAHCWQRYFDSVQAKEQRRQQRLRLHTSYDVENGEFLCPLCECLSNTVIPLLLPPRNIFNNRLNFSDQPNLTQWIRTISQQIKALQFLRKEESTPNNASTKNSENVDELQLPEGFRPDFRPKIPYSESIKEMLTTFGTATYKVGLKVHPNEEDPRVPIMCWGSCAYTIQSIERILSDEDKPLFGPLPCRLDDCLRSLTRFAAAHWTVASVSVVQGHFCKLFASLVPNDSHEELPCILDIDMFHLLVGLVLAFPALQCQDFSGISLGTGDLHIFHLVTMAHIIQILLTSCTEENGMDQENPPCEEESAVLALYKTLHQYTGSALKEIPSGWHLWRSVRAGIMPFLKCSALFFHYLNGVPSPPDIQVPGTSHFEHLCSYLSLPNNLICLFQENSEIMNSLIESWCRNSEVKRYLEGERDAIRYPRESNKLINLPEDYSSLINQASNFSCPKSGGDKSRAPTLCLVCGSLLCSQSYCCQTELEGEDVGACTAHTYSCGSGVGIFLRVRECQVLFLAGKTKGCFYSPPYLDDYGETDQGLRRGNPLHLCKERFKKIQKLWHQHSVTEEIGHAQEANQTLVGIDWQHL
UniProt Q9HAV4, sequence (Q9HAV4 whole entry, looked up): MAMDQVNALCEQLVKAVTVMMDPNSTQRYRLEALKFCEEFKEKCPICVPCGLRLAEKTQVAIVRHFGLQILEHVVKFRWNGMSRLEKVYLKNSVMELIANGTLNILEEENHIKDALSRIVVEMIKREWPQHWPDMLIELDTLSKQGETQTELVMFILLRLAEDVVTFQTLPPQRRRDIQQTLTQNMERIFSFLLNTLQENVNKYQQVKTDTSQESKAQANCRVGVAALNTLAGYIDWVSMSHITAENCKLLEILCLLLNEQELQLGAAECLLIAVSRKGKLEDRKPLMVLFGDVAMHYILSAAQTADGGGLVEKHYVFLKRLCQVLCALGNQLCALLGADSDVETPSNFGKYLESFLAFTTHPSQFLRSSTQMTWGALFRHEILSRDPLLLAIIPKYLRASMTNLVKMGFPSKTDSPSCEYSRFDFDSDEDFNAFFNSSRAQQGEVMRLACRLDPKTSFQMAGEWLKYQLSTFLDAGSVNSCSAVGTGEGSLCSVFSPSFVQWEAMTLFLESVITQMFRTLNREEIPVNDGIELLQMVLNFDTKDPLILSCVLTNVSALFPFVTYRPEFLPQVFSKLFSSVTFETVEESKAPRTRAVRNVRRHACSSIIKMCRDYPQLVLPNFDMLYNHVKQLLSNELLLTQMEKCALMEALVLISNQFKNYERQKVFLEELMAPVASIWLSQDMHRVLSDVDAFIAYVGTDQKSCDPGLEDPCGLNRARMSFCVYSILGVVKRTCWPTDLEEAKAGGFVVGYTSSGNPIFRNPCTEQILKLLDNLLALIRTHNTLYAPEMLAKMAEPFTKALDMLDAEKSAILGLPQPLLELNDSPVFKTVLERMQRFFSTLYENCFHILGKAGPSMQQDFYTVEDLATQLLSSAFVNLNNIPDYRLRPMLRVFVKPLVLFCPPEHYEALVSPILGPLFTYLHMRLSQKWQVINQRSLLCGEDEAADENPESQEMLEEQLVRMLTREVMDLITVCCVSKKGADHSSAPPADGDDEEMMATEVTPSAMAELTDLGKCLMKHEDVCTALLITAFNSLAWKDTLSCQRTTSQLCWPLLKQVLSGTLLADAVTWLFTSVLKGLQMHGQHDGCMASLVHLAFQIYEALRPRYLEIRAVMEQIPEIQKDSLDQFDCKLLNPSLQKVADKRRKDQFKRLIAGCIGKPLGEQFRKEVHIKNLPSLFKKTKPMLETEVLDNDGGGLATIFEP
UniProt Q7Z3J2, sequence (Q7Z3J2 whole entry, looked up): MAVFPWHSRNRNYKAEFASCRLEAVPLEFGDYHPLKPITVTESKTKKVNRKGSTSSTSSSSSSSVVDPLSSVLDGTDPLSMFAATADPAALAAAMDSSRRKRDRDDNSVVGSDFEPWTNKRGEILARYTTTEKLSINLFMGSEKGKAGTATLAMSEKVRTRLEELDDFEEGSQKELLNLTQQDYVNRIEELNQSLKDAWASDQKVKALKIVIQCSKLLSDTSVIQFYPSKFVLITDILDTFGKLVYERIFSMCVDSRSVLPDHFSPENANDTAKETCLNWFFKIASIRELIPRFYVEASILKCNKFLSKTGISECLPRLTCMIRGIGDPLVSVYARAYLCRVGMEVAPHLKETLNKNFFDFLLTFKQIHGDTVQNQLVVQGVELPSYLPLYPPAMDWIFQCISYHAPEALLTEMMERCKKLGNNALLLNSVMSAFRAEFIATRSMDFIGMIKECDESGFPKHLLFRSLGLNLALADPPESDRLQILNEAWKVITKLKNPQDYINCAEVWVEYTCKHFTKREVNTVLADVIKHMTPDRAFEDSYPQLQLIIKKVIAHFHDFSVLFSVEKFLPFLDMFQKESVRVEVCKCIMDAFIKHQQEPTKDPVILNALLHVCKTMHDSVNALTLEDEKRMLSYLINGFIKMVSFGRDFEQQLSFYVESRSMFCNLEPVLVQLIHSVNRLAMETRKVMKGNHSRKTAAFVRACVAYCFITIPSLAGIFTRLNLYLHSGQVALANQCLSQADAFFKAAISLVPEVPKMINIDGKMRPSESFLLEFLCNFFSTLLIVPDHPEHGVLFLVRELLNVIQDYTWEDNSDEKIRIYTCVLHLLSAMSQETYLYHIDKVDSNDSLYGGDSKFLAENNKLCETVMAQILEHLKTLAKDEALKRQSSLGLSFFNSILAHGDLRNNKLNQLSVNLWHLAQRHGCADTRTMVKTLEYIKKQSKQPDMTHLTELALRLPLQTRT
UniProt Q8N4H5, sequence (Q8N4H5 whole entry, looked up): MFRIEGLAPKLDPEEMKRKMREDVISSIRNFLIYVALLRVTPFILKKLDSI

Target | log2 fold change
WDHD1 (UniProt O75717) | 0.055
TOMM5 isoform 2 (UniProt Q8N4H5) | 0.03
WDR41 (UniProt Q9HAD4) | 0.033
XPO5 (UniProt Q9HAV4) | 0.029
VARS2, A0A0G2JL52 | 0.052
WNK1 isoform 7 (UniProt Q9H4A3) | 0.032
TRIM28 (UniProt Q13263) | 0.04
WRB (UniProt O00258) | -0.014
UBR2 (UniProt Q8IWV8) | 0.046
UBE2S (UniProt Q16763) | 0.03
VPS13B (UniProt Q7Z7G8) | 0.002
TRMT10C (UniProt Q7L0Y3) | 0.041
XPNPEP3 (UniProt Q9NQH7) | -0.016
TMEM189-UBE2V1 (UniProt I3L0A0) | -0.054
USP15 (UniProt Q9Y4E8) | 0.06
VWA8 (UniProt A3KMH1) | 0.022
TUBAL3 (UniProt A6NHL2) | -0.028
XPO1 (UniProt O14980) | 0.039

Target | log2 fold change
U2AF2 (UniProt P26368) | -0.015
WDR47 (UniProt O94967) | -0.007
U2AF1 isoform 2 (UniProt Q01081) | 0.009
XPNPEP1 isoform 3 (UniProt Q9NQW7) | 0.016
UBA1 (UniProt P22314) | 0.138
WDR4 (UniProt P57081) | -0.023
VPS35L (UniProt Q7Z3J2) | 0.07
UBA6 | 0.07
UQCR10 (UniProt Q9UDW1) | -0.042
TRAPPC11 (UniProt Q7Z392) | 0.025
TXN2 (UniProt Q99757) | 0.009
UBAP2L isoform 1 (UniProt Q14157) | -0.011
TMEM208 (UniProt Q9BTX3) | -0.012
UBAP2L isoform 5 (UniProt Q14157) | 0.011
TXNIP (UniProt Q9H3M7) | 0.033
VRK2 (UniProt Q86Y07) | 0.01
WDR61 (UniProt Q9GZS3) | 0.038
USP48 isoform 8 (UniProt Q86UV5) | 0.14

Compound: CC[C@@H]1C(=O)N(C)c2cnc(Nc3ccc(C(=O)NC4CCN(C)CC4)cc3OC)nc2N1C1CCCC1
Assay: as above
How it was run: as §1

Target | log2 fold change
WDHD1 (UniProt O75717) | -0.209
TOMM5 isoform 2 (UniProt Q8N4H5) | -0.003
WDR41 (UniProt Q9HAD4) | -0.169
XPO5 (UniProt Q9HAV4) | -0.122
VARS2, A0A0G2JL52 | -0.024
WNK1 isoform 7 (UniProt Q9H4A3) | -0.021
TRIM28 (UniProt Q13263) | -0.097
WRB (UniProt O00258) | 0.011
UBR2 (UniProt Q8IWV8) | 0.046
UBE2S (UniProt Q16763) | -0.025
VPS13B (UniProt Q7Z7G8) | -0.01
TRMT10C (UniProt Q7L0Y3) | -0.161
XPNPEP3 (UniProt Q9NQH7) | 0.046
TMEM189-UBE2V1 (UniProt I3L0A0) | 0.054
USP15 (UniProt Q9Y4E8) | -0.095
VWA8 (UniProt A3KMH1) | -0.027
TUBAL3 (UniProt A6NHL2) | 0.144
XPO1 (UniProt O14980) | -0.175

Target | log2 fold change
U2AF2 (UniProt P26368) | -0.057
WDR47 (UniProt O94967) | 0.011
U2AF1 isoform 2 (UniProt Q01081) | -0.217
XPNPEP1 isoform 3 (UniProt Q9NQW7) | 0.027
UBA1 (UniProt P22314) | -0.236
WDR4 (UniProt P57081) | -0.031
VPS35L (UniProt Q7Z3J2) | 0.021
UBA6 | -0.139
UQCR10 (UniProt Q9UDW1) | 0.093
TRAPPC11 (UniProt Q7Z392) | -0.045
TXN2 (UniProt Q99757) | -0.037
UBAP2L isoform 1 (UniProt Q14157) | -0.026
TMEM208 (UniProt Q9BTX3) | -0.071
UBAP2L isoform 5 (UniProt Q14157) | 0.005
TXNIP (UniProt Q9H3M7) | 0.112
VRK2 (UniProt Q86Y07) | 0.034
WDR61 (UniProt Q9GZS3) | 0.067
USP48 isoform 8 (UniProt Q86UV5) | -0.55 (active)
